Hits are enriched below; roughly 12% of the tested compounds scored in any of these assays.
Pf growth 48h: inhibits P. falciparum growth in the first generation, 48 h; P. falciparum luciferase growth in erythrocytes, 48 h; Potency, µM (series often up to 28.7 µM), for the others: top-dose activity change, negative = inhibition, actives largely listed as inhibitors; actives 5.9% (n = 310,000); note: % is set by controls: 0 for no effect and ±100 for the full control effect
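Luminescence readout; reporter = integrated firefly luciferase in P. falciparum. RBC culture at 2% hematocrit, 0.1% parasitemia final, 37 C/5% CO2; decreased signal taken as growth inhibition.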
Pf growth 96h: P. falciparum growth inhibition at 96 hours; Potency, µM (highest dose often 28.7 µM), inactives show top-dose activity change, negative = inhibition, most hits filed as inhibitors; actives 6.9% (n = 320,000); P. falciparum luciferase reporter growth, 96 h; AID 504834; note: % is set by controls: 0 for no effect and ±100 for the full control effect
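Compounds incubated with erythrocytes infected by luciferase-expressing P. falciparum (2% hematocrit, 0.05% parasitemia final) for 96 hours, 37 C in 5% CO2. Growth inhibition scored as decreased luciferase luminescence.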
AmpC detergent: blocks E. coli AmpC beta-lactamase in detergent assay. P00811. Potency, µM (doses to about 114 µM), for the others: at the top dose activity change, negative = inhibition, actives largely listed as inhibitors. AID 485294. actives 0.041% (n = 370,000). AmpC hydrolysis of nitrocefin, absorbance 480 nm, 0.01% Triton;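 note: 0% = no-compound wells and -100% = no-enzyme wells; nearly all actives have a fitted effect of over 25% in size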
Target sequence (P00811 whole entry, looked up): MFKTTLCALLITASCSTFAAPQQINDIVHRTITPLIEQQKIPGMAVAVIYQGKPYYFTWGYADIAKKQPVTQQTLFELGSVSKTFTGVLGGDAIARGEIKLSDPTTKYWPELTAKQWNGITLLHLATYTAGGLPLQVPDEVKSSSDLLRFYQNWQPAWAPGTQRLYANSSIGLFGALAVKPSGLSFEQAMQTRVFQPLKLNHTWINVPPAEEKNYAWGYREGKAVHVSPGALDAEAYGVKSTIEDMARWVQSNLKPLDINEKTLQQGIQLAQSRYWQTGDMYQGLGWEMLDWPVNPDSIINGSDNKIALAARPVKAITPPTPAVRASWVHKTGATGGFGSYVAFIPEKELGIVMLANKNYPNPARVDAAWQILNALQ
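20 mM phosphate pH 7.0 + 0.01% (detergent screen) or 0.0001% Triton X-100; 5.3 nM AmpC reagent; cpd preinc 15 min RT; nitrocefin (800 uM stock) to start; A480 q20 s × 4 min; Activity was normalised to no-enzyme and no-compound control wells.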
SARS PLpro yeast: SARS-CoV PLP inhibition in yeast; S. cerevisiae expressing SARS-CoV PLpro, growth rescue; Potency, µM (highest dose often 32.9 µM), for inactives: at the highest dose activity, positive = growth rescue, most hits filed as activators; actives 0.19% (n = 330,000); calls by dose curve; note: 0% is about no effect; nearly all actives have a fitted effect of over 55% in size
AmpC no deterg: AmpC beta-lactamase inhibition without detergent. AmpC nitrocefin hydrolysis, absorbance 480 nm, 0.0001% Triton. Potency, µM (titrated, usually from 57.1 µM), without a hit: top-dose activity change, negative = inhibition, usual class: inhibitors. actives 0.52% (n = 330,000);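 note: plate controls were no compound for no effect and no enzyme for full effect; nearly all actives have a fitted effect of over 20% in size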
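20 mM phosphate pH 7.0 + 0.01% (detergent screen) or 0.0001% Triton X-100; 5.3 nM AmpC reagent; cpd preinc 15 min RT; nitrocefin (800 uM stock) to start; A480 q20 s × 4 min; Activity was normalised to no-enzyme and no-compound control wells.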
Sm TGR block: blocks Schistosoma mansoni thioredoxin glutathione reductase | Q962Y6 | Potency, µM (top dose mostly 114 µM), inactives show at the highest dose activity change, negative = inhibition, hits mostly inhibitors | actives 3% (n = 360,000) | AID 485364 | purified TGR, DTNB reduction, TNB absorbance 405 nm; note: % is set by controls: 0 for no effect and ±100 for the full control effect; nearly all actives have a fitted effect of over 60% in size
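First, TGR (20 nM dispensed) and NADPH were mixed with compound. Second, a 15 min room-temperature incubation followed. Third, further NADPH and then DTNB were added to start the reaction. Finally, TNB absorbance was monitored kinetically.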
The depositor's hits bear a star; ? = inconclusive; . = not tested or not shown; [ ] = remark or other dose. Unless noted, calls come from the whole dose curve; as a rule, active = well fitted curve in the direction sought with a large enough effect; inconclusive = small, poorly fitted or top-dose-only effect, or another doubt; inactive = no such curve, though single readings can be large; an effect the other way counts as inactive or inconclusive. Potency is the fitted concentration of half-maximal effect.

SMILES | Pf growth 48h | Pf growth 96h | AmpC detergent | SARS PLpro yeast | AmpC no deterg | Sm TGR block
O=C(Nc1ccc2c(c1)OCCO2)C1CCN(C(=O)c2ccc(Br)cc2)CC1 | -2% | 2.6µM* | ? | -2% | 5% | -8%
Cc1cccc(S(=O)Cc2ccc(C(=O)NC3CCCCCC3)o2)c1 (stereo not given) | . | . | 14% | . | . | -27%
Nc1ncnc(Nc2ccc(F)cc2)n1 | 9% | 6% | 5% | -14% | -22% | -5%
CC(C)N1CCN(c2ccc(OC[C@H]3CO[C@](Cn4cncn4)(c4ccc(Cl)cc4Cl)O3)cc2)CC1 | 13µM* | 9.3µM* | ? | . | 210% | -2%
COc1ccc(-c2cn3nc(SCC(=O)NCC4CCCO4)ccc3n2)cc1 (stereo not given) | 18% | 8% | 0% | -2% | 47% | -23%
COc1ccc(CNC(=O)CCc2c(C)c3cc4c(C)c(C)oc4cc3oc2=O)cc1 | . | . | -2% | . | . | -11%
COc1ccc(Cl)cc1NC(=O)c1c(NCc2sccc2C)sc2c1CCCC2 | . | . | -6% | . | . | -1%
O=C(NCCc1ccc(F)cc1)c1ccc(NS(=O)(=O)c2ccc3[nH]c(=O)[nH]c3c2)cc1 | -6% | ? | -2% | 1% | -38% | 5%
CC1CCN(C2=NC(=O)/C(=C/c3cn(-c4ccccc4)nc3-c3cccc(S(=O)(=O)N(C)C)c3)S2)CC1 | 7.4µM* | ? | 0% | 8% | -1% | -4%
CC(=O)c1cc(F)ccc1OCC(=O)N1CCN(c2ccc(F)cc2)CC1 | 4.1µM* | -25% | 4% | 0% | 13% | -4%
O=C1NC(=O)/C(=C/c2ccc(-c3cccc([N+](=O)[O-])c3)o2)S1 | 13% | ? | -4% | -9% | -39% | 0%
O=C1C2C3C=CC(CC3)C2C(=O)N1c1ccc(Cl)cc1Cl (stereo not given) | 0% | ? | ? | 2% | -17% | 58%
COc1ccccc1CNC(=O)c1ccc(-c2ccccc2C(F)(F)F)o1 | ? | ? | ? | -4% | -21% | ?
COc1ccc(C(=O)CSc2nc3ccc([N+](=O)[O-])cc3[nH]2)cc1 | -19% | -16% | -7% | 14% | -46% | -4%
CCn1ncc([C@@H]2C[C@H]3CN(Cc4ccccc4C)C(=O)[C@]34CCCN24)c1C | ? | -30% | 0% | 1% | 42% | -2%
CN1CCN(S(=O)(=O)c2ccc(Sc3nnc(-c4cccs4)n3-c3ccccc3)nc2)CC1 | 7.4µM* | ? | -13% | 0% | 191% | -3%
CC(C)COc1ccc(C(=O)NNC(=O)c2ccc(=O)[nH]c2)cc1 | 3% | 28% | 2% | -2% | 0% | -12%
COc1ccc(-c2c(-c3ccc(O)cc3O)n[nH]c2C)cc1OC | . | ? | 1% | 7% | -28% | 13%
CCN(CC)CCn1c(SCC(=O)NCc2ccco2)nc2c(sc3ccccc32)c1=O | ? | . | -5% | 0% | 6% | 32µM*
Nc1ccc(N2CCOCC2)c2nonc12 | 1% | 12µM* | -2% | -2% | -15% | ?
O=C(CSCc1ccccc1Cl)NN=C1CCCCCC1 | 7% | 6% | 4% | -4% | 0.22µM* | 4%
Cc1nc(SCC(=O)NC(=O)NCc2ccccc2)nc(C)c1C | . | -3% | -1% | 1% | 14% | 11%
CN(C)C(=O)c1ccc(-n2cccn2)nc1 | 10µM* | 2% | ? | -1% | -19% | -1%
CCCCCOc1ccc(C(O)C(CN2CCOCC2)c2ccccc2)cc1 (stereo not given) | 2.6µM* | -4% | -15% | -8% | 142% | -14%
COc1ccc(C(=O)CC(=O)C(=O)Nc2ccc(C)cc2Cl)cc1 | . | 6% | -1% | 1% | -25% | ?
SMILES | Pf growth 48h | Pf growth 96h | AmpC detergent | SARS PLpro yeast | AmpC no deterg | Sm TGR block
C[C@@H](C(=O)N1CCN(Cc2ccc3c(c2)OCO3)CC1)n1nnc2ccccc2c1=O | -7% | 18% | 1% | 1% | 30% | -10%
CC1CC(=O)c2c(cc3c(-c4c(O)cc(O)c5c(O)c6c(cc45)OC(C)CC6=O)c(O)cc(O)c3c2O)O1 (stereo not given) | 0.41µM* | 6% | 0% | 0% | -36% | -26%
O=C1/C(=C\c2ccc(O)cc2)SC(=S)N1Cc1ccccc1 | 26% | ? | -5% | -17% | -57% | -17%
Cc1cc(C(C)c2ccccc2)c(O)c(CN2CCOCC2)c1C (stereo not given) | 1.9µM* | 8% | -5% | -27% | 117% | -8%
Cc1c(NC(=O)c2cc(-c3ccccc3)on2)c(=O)n(-c2ccccc2)n1C | 4% | -17% | -2% | 6% | -24% | -7%
COc1ccc(CNCC(O)(c2ccc(Cl)cc2)c2ccc(Cl)cc2)cc1 | 1.2µM* | 1µM* | 0% | -8% | -20% | 3%
CC(C)(C)NC(=O)NC(=O)CN1C(=O)NC(c2ccccc2)(c2ccccc2)C1=O | ? | ? | ? | 0% | -15% | 3%
CC1=CC(C)(C)Nc2ccc(OC(=O)C(C)N3C(=O)c4ccccc4C3=O)cc21 (stereo not given) | 13µM* | ? | ? | -8% | ? | -10%
COc1ccccc1CCNC(=O)C(=O)NCCC1CCCCN1S(=O)(=O)c1ccccc1 (stereo not given) | 50% | 82% | 9% | -1% | 40% | -1%
CCOc1ccccc1N1CCN(C(=O)c2ccc(S(=O)(=O)Nc3ccccc3)cc2)CC1 | ? | 9.3µM* | 9% | 5% | 41% | 14%
Cc1cccc(NC(=O)c2sc(-n3nc(C)c(Cc4ccc5c(c4)OCO5)c3C)nc2C)c1C | . | . | 8% | . | . | -5%
CC(C)(C)c1ccc(C(=O)c2c[nH]c(C(=O)NCc3cccnc3)c2)cc1 | 8.3µM* | 5.2µM* | -12% | 10% | 15% | -20%
O=C(/C=C/c1ccc(S(=O)(=O)N2CCOCC2)cc1)N1CCN(c2ccccc2)CC1 | ? | -17% | 10% | 0% | 46% | 10%
CCN(CC)CCNC(=O)CS(=O)Cc1nc(-c2ccccc2Cl)oc1C (stereo not given) | 2% | 10µM* | -6% | 13% | 4% | ?
Fc1ccc2[nH]c3c(N4CCN(c5ccccc5)CC4)ncnc3c2c1 | 13µM* | 12µM* | -1% | -15% | -57% | 2%
C/C(CC(=O)Nc1ccc(N(C)C)cc1)=N\NC(=O)c1cnccn1 | ? | 34% | ? | -11% | 15% | 35µM*
O=C1CC(C(=O)Nc2ccccc2)N=C(N2CCCCC2)N1 (stereo not given) | 21% | . | -4% | 7% | -4% | -3%
CCN(CC)CCOC(=O)c1ccc(NC(=O)c2cc3c(=O)n(CC)c4ccccc4c3s2)cc1 | . | . | -12% | . | . | -9%
O=c1c2c3c(sc2n(Cc2cc(=O)n4ccccc4n2)c(=O)n1-c1ccccc1)CCC3 | . | . | 18% | . | . | 43%

Screening data: PubChem, National Center for Advancing Translational Sciences (NCATS)
